{
  "source": "PubChem BioAssay (EPA / NIEHS)",
  "note": "Active and inactive are the calls of the source. The calls were made as follows: active = hit-call score of the fitted dose curve at least 0.9, where 1 is the maximum; inactive = score below 0.9.",
  "data": [
    {"read-out": "JUN Transcription Factor, JUN (gene 3725)", "assay": "LTEA_HepaRG_JUN: Life Technologies and Expression Analysis (LTEA) Assay for JUN Transcription Factor using HepaRG (AID 2283513)", "details": "mRNA level, 48 h; actives raise or lower the signal", "protocol": "LTEA_HepaRG is a cell based, multiplexed-readout assay that uses HepaRG, a human liver cell line, with measurements taken at 48 hours after chemical dosing on a 96-well plate.LTEA_HepaRG_JUN is one of 102 assay component(s) measured in the LTEA HepaRG cell culture assay. It is a marker of Cell proliferation, survival, death.Data from the assay component LTEA_HepaRG_JUN was analyzed into 1 endpoint. This assay endpoint, LTEA_HepaRG_JUN, was analyzed with bidirectional fitting relative to DMSO as the negative control and baseline of activity. Using a type of inducible reporter, measures of mRNA induction for gain or loss-of-signal activity can be used to understand regulation of transcription factor activity. To generalize the intended target to other relatable targets, this assay endpoint is annotated to the dna binding intended target family, where the subfamily is basic leucine zipper.\nA total of 1060 chemcials from the ToxCast library were tested in eight-point concentration-response experiments. Cell culture and cytotoxicity assays were conducted at Thermo Fisher Scientific's Custom Services facility (Madison, WI). A single lot of human HepaRG cells (Thermo Fisher Scientific, Frederick, MD) was used for the cell culture experiments. 96-well format collagen type I coated plates of human HepaRG cells were prepared using established methods. Briefly, cryopreserved HepaRG cells were thawed, plated at a density of approximately 100,000 cells/well in HepaRG Thaw, Plate, and General Purpose media (HPRG770, Thermo Fisher Scientific), and incubated for 48 hours. 0.5% DMSO was selected as vehicle control to balance the requisite need of DMSO in HepaRG cultures to maintain differentiation (for example, baseline metabolism, proportions of hepatocytes vs. cholangiocytes), while enabling further hepatic receptor pathway activation (for example, PXR and CAR) in response to chemical exposure. 48 hours after plating, the culture medium was replaced with HepaRG Serum-Free Incudtion Media. Cells were exposed to each test chemical in duplicate and maintained in CO2 incubators for another 48 hours. Chemical plates were thawed to room temperature and 200x concentrations of treatment groups were prepared. 8-point conentration-reponse curves were made with the highest exposure at 100 uM, followed by half-log dilutions, all in 0.5% DMSO. Each test plate contained variouse controls, induction positive controls (1mM phenobarbital), cytotoxicity positive controls ([…] aflatoxin B1), vehicle controls (0.5% DMSO), and total lysis controls (0.5% DMSO). Cell morphology images were taken using an Essen IncuCyte FLR automated microscope, with six 96-well plates imaged in about 24 minutes. Images were captured and exported and JPEG files. Spent culture media was transfered to black-well plates for the LDH assay, and remaining media was sorted at -80 C for later use. Cells were treated with RLT buffer and frozen until shipped for gene expression analysis. Total RNA was isolated from the cell suspension in 75 uL of Buffer RLT (Qiagen, Germantown, MD 20874) by Quintiles/Expression Analysis (Durham, NC) using a custom isolation procedure. Total RNA from each plate well was transferred to a preamplification plate. Fluidigm's 96.96 Dynamic ArrayTM (Fluidigm, Amsterdam, the Netherlands) technology was used for gene expression analyses by quantitative reverse transcription polymerase chain reaction (qRT-PCR, performed by Quintiles/Expression Analysis, Durham, NC)89. Standard TaqManTM Assays (Applied Biosystems/ThermoFisher Scientific, Foster City, CA) were used to assess the expression of 93 genes selected based on their selectivity and sensitivity to important hepatic receptors known to be modulated by environmental chemicals; importance in human hepatocyte functionality; and hepatotoxicity. […]", "values": [
      {"molecule": "OCCCBr", "outcome": "inactive"},
      {"molecule": "c1ccc(C2CO2)cc1", "note": "(stereo not given)", "outcome": "inactive"},
      {"molecule": "CO[C@@H]1[C@H](OC(=O)NC(=O)CCl)CC[C@]2(CO2)[C@H]1[C@@]1(C)O[C@@H]1CC=C(C)C", "outcome": "inactive"},
      {"molecule": "COC(=O)c1ccccc1N", "outcome": "inactive"},
      {"molecule": "CC(C)(OOC(C)(C)c1ccccc1)c1ccccc1", "outcome": "inactive"},
      {"molecule": "Brc1ccc(Oc2ccccc2)cc1", "outcome": "inactive"},
      {"molecule": "CCCCCOC(=O)c1ccccc1C(=O)OCCCCC", "outcome": "inactive"},
      {"molecule": "[O-][Cl+]O", "outcome": "inactive"},
      {"molecule": "Cc1ccc(N=C=O)cc1N=C=O", "outcome": "inactive"},
      {"molecule": "CN(C)c1ccccc1", "outcome": "inactive"},
      {"molecule": "Clc1ccc(Cl)c(Cl)c1", "outcome": "inactive"},
      {"molecule": "Cc1ccc(N)c(N)c1", "outcome": "inactive"},
      {"molecule": "Oc1ccc2ccc3cccc4ccc1c2c34", "outcome": "inactive"},
      {"molecule": "Clc1ccccc1Cl", "outcome": "inactive"},
      {"molecule": "CC(C)(C)C(O)(CCc1ccc(Cl)cc1)Cn1cncn1", "note": "(stereo not given)", "outcome": "inactive"},
      {"molecule": "O=Cc1ccco1", "outcome": "inactive"},
      {"molecule": "ClC1=C(Cl)C2(Cl)C3C(Cl)C=CC3C1(Cl)C2(Cl)Cl", "note": "(stereo not given)", "outcome": "inactive"},
      {"molecule": "O=P(OCCCl)(OCCCl)OCCCl", "outcome": "inactive"},
      {"molecule": "O=C1CCCO1", "outcome": "inactive"},
      {"molecule": "C[N+](C)(C)CC1CO1", "note": "(stereo not given)", "outcome": "inactive"},
      {"molecule": "OCCCl", "outcome": "inactive"},
      {"molecule": "CN(C)c1ccc(C(=O)c2ccc(N(C)C)cc2)cc1", "outcome": "inactive"},
      {"molecule": "N#CC(Br)Br", "outcome": "inactive"},
      {"molecule": "CC(C)N(Cc1ccccc1)C(=O)C(C)(C)C", "outcome": "inactive"},
      {"molecule": "CN(C)C(=O)Nc1ccc(Cl)cc1", "outcome": "inactive"},
      {"molecule": "CCNS(=O)(=O)C(F)(F)C(F)(F)C(F)(F)C(F)(F)C(F)(F)C(F)(F)C(F)(F)C(F)(F)F", "outcome": "inactive"},
      {"molecule": "CCCCCCCCCCCCCN1CC(C)OC(C)C1", "note": "(stereo not given)", "outcome": "inactive"},
      {"molecule": "COP(=S)(OC)SCN1C(=O)c2ccccc2C1=O", "outcome": "inactive"},
      {"molecule": "CNC(=O)Oc1cccc2c1OC(C)(C)C2", "outcome": "inactive"},
      {"molecule": "CCOc1cccc(C2(N3CCN(c4ccccc4)CC3)CCC(C)CC2)c1", "note": "(stereo not given)", "outcome": "inactive"},
      {"molecule": "Nc1ccc(Cl)cc1N", "outcome": "inactive"},
      {"molecule": "CC(C)(C)OOC(=O)c1ccccc1", "outcome": "inactive"},
      {"molecule": "CS(=O)(=O)NC(=O)c1cc(Oc2ccc(C(F)(F)F)cc2Cl)ccc1[N+](=O)[O-]", "outcome": "inactive"},
      {"molecule": "CCCCCCCCn1sccc1=O", "outcome": "inactive"},
      {"molecule": "Nc1ccc(Cc2ccc(N)cc2)cc1", "outcome": "inactive"},
      {"molecule": "CCCCCCCCOC(=O)c1ccc(C(=O)OCCCCCCCC)c(C(=O)OCCCCCCCC)c1", "outcome": "inactive"},
      {"molecule": "O=[N+]([O-])c1ccc(Oc2ccc(Cl)cc2Cl)cc1", "outcome": "inactive"},
      {"molecule": "Oc1ccccc1Cl", "outcome": "inactive"},
      {"molecule": "Cn1cc(-c2ccccc2)c(=O)c(-c2cccc(C(F)(F)F)c2)c1", "outcome": "inactive"},
      {"molecule": "ClCCOCCCl", "outcome": "inactive"}
    ]}
  ]
}
